Source: PubChem BioAssay AID933 (National Center for Advancing Translational Sciences (NCATS), 2007)
Records with an inconclusive call do not appear. Values without a mark were called inactive. Active and inactive are the calls of the source. Calls come from the whole dose curve; as a rule, active = well fitted activation curve with a large enough effect in the signal ratio, with a control signal flat; inconclusive = small, poorly fitted or top-dose-only effect, or a change in a side signal; inactive = flat fitted curve, though single readings scatter; the % refers to the signal ratio.

Target: Thyrotropin receptor (Homo sapiens) (UniProt P16473)
Sequence (P16473 whole entry, looked up): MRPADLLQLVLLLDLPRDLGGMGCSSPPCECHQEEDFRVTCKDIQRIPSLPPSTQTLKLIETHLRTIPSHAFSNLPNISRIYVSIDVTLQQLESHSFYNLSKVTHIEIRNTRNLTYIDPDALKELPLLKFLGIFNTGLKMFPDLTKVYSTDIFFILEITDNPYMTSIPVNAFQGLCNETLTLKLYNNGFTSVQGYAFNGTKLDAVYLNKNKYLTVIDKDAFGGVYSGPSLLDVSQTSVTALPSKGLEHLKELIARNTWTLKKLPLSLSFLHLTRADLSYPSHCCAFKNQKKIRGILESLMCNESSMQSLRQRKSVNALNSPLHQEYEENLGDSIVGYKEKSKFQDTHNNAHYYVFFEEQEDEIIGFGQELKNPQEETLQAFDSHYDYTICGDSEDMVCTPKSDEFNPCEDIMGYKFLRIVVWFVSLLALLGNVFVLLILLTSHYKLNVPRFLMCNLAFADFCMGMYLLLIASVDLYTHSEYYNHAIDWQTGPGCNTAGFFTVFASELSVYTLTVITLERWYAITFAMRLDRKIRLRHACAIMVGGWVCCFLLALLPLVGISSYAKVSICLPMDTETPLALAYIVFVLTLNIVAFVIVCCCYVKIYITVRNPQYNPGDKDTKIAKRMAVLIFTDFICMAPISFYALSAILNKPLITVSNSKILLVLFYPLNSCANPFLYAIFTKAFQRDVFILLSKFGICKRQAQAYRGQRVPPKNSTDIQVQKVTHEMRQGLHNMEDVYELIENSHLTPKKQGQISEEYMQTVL
Test: Secondary Concentration-Response Assay for Agonists of the Thyroid Stimulating Hormone Receptor: HTRF Activity Detection;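 for activation: HEK 293 cells stably expressing human TSHR with RO 20-1724 phosphodiesterase inhibitor; % of control where 0% means no effect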
Settings: HEK293-TSHR cells, cAMP HTRF ratio, 30 min; series mostly up to 91.7 µM; activation: at the top concentration
How it was run: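 Orthogonal confirmation in a separate TSHR-transfected HEK 293 line: cells in medium with 10 % FCS and 100 uM RO 20-1724 got compound for 30 min at room temperature. cAMP was measured by HTRF (d2-cAMP/anti-cAMP antibody), 615/660 nm emission.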
Potency is the fitted concentration of half-maximal effect.

SMILES	activation	Potency
COc1cc(OC)cc(C(=O)N(Cc2ccco2)Cc2cccs2)c1	-0.173%	
O=C1c2ccccc2NC(c2ccccc2)N1Cc1ccco1 (stereo unspecified)		inactive
CCCN1C(=O)c2ccccc2NC1c1ccc(OC)c(COc2cccc(C)c2C)c1 (stereo unspecified)	1.8%	
CCN(CC)CCN1C(=O)c2ccccc2NC1c1cc(OC)c(OC)c(OC)c1 (stereo unspecified)	0.196%	
COc1cccc(OCc2cc(C3Nc4ccccc4C(=O)N3c3ccccc3)ccc2OC)c1 (stereo unspecified)	1.73%	
COc1ccc(C2Nc3ccccc3C(=O)N2Cc2ccccc2)cc1COc1ccc(C)cc1 (stereo unspecified)	18.2%	
COC(=O)C1=C(C)NC(C)=C(C(=O)OC)C1c1ccc(OC(=O)c2ccco2)cc1	0.436% [at 0.00035 µM]	
COc1ccc2c(c1OC)C(=O)N1c3ccccc3C(=O)N(Cc3ccco3)C21 (stereo unspecified)	18.7%	
CC(c1ccco1)N(C(=O)c1ccc(Cl)s1)c1ccccn1 (stereo unspecified)	0.422% [at 0.00035 µM]	
COc1ccc(/C=N/n2cncn2)cc1COc1ccc(NC(C)=O)cc1	1.15%	
CC1CCN(S(=O)(=O)c2cccc(C(=O)Nc3ccccn3)c2)CC1	0.1% [at 0.00035 µM]	
COc1ccc(C2Nc3ccccc3C(=O)N2Cc2ccccc2)cc1Cn1nnc2ccccc21 (stereo unspecified)	2.1%	
O=C1C2C3CCCC3=C3CCCC3C2C(=O)N1c1ccccc1Cl (stereo unspecified)	0.928%	
COc1ccc(C2Nc3ccccc3C(=O)N2Cc2ccco2)cc1COc1ccc([N+](=O)[O-])c(C)c1 (stereo unspecified)	1.82%	
COc1cccc(OCc2cc(C3Nc4ccccc4C(=O)N3Cc3ccccc3)ccc2OC)c1 (stereo unspecified)	1.17%	
CCS(=O)(=O)N1CCN(C(C)CCc2ccccc2)CC1 (stereo unspecified)	0.972% [at 0.00035 µM]	
Cc1ccc(S(=O)(=O)N2CCC(C(=O)NCCCN3CCCCCC3)CC2)cc1	0.566% [at 0.00035 µM]	
COc1ccc(-c2nc3ccc(NC(=O)COC(C)=O)cc3c(=O)n2Cc2ccccc2)cc1COc1ccc(NC(C)=O)cc1	16.2%	

SMILES	activation	Potency
COc1cc(OC)cc(-c2nnc(SCC(=O)N(C(C)C)C(C)C)o2)c1	0.0275% [at 0.00035 µM]	
COc1ccc(C2Nc3ccccc3C(=O)N2Cc2ccc(Cl)cc2)cc1COc1ccc(NC(C)=O)cc1 (stereo unspecified)		3.16 µM (active)
Cc1cc(C)nc(N(C#N)CC(=O)N2CCC(C(N)=O)CC2)n1	1.28% [at 0.00035 µM]	
COc1ccc(CN2C(=O)c3ccccc3NC2c2ccc(OC)c(COc3ccc(NC(C)=O)cc3)c2)cc1 (stereo unspecified)		3.16 µM (active)
O=C(Nc1ccccn1)NC12CC3CC(CC(C3)C1)C2	0.487% [at 0.00035 µM]	
COc1cc(C2Nc3ccccc3C(=O)N2c2ccccc2)ccc1O (stereo unspecified)	1.29%	
COc1cc(C2Nc3ccccc3C(=O)N2Cc2ccco2)cc(OC)c1OC (stereo unspecified)	2.24%	
CCOC(=O)COc1c(OC)cc(Cl)cc1C1Nc2ccccc2C(=O)N1c1ccccc1 (stereo unspecified)	0.286%	
Cc1cc(Cl)c(S(=O)(=O)Nc2ccc3c(c2)OCO3)cc1OCC(N)=O	-1.33% [at 0.00035 µM]	
NC(=O)c1nsc(C(=O)N(CC(=O)NCc2ccc3c(c2)OCO3)C2CCCC2)c1N		inactive
COc1ccc(C2Nc3ccccc3C(=O)N2Cc2ccc(C(C)(C)C)cc2)cc1COc1ccc(NC(C)=O)cc1 (stereo unspecified)	12.7%	
COc1ccc(C2Nc3ccc(NC(=O)COC(C)=O)cc3C(=O)N2Cc2ccccc2)cc1COc1ccc(NC(C)=O)cc1 (stereo unspecified)		8.91 µM (active)
C=C(C)Cn1c(-c2ccccc2)nc2ccccc21	0.0214% [at 0.00035 µM]	
COc1ccc(C2Nc3ccccc3C(=O)N2Cc2ccccc2)cc1COc1ccc([N+](=O)[O-])cc1 (stereo unspecified)	1.19%	
CCn1c(=O)c(C(=O)CN2CCCc3ccccc32)c(N)n(Cc2ccccc2)c1=O	0.971%	
COc1ccc(C2Nc3cccc(O)c3C(=O)N2Cc2ccccc2)cc1COc1ccc(NC(C)=O)cc1 (stereo unspecified)		7.94 µM (active)
CCCN1C(=O)c2ccccc2NC1c1ccc(OC)cc1O (stereo unspecified)	0.32%	
CC(=O)N1CCCc2cc(S(=O)(=O)N(CC(C)C)CC(C)C)ccc21	-0.0207% [at 0.00035 µM]	
